Only a selection was taken, and hits are over-represented in it overall.
ClpP mod: qHTS Assay for Activators of ClpP | 1.9% of 340,000 active | purified B. subtilis ClpP, FRET peptide cleavage, 20 min | Potency, µM (series often up to 57.5 µM); active = well fitted falling curve with a large enough effect; inconclusive = small, poorly fitted or top-dose-only effect; inactive = no such curve, though single readings can be large or run the other way; also: the source files actives as falling curves though it sought activators and does not explain the sign; nearly all actives have a fitted effect of over 65% in size
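ClpP 10 microg/mL final, pH 8 Tris/KCl buffer with BSA, glycerol, Tween-20; compound pinned in; FRET-FV substrate; RT 20 min; Ex320/Em430; ΔFRET vs ADEP 5.8 microM, DMSO, no enzyme.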
CXXC DNA block: blocks binding of human MLL CXXC domain to DNA; MLL-CXXC / FITC-HOXA9 DNA fluorescence polarization; Potency, µM (series often up to 115 µM), actives largely listed as inhibitors; 0.037% of 290,000 active; active = well fitted inhibition curve with a large enough effect in the polarisation, with a control signal flat, not every such curve was filed as active; inconclusive = small, poorly fitted or top-dose-only effect, or effect the other way, or a change in a side signal; inactive = no such curve, though single readings can be large or run the other way; the % refers to the polarisation
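Fluorescence polarization: 7 uM MLL-CXXC (stock) preincubated 5 min with compounds, then 50 nM fluorescein-HOX-A9 DNA (stock) added; 30 min ambient. Buffer 50 mM Tris-HCl pH 7.5, 50 mM NaCl, 1 mM DTT, 0.05% BSA.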
Menin-MLL TR inh: displaces Texas Red mutant MLL peptide from human menin; Menin + Texas Red MLL mutant peptide, fluorescence polarization; Potency, µM (highest dose often 61.6 µM), hits mostly inhibitors; 0.23% of 270,000 active; AID 1768; active = well fitted inhibition curve with a large enough effect in the polarisation, with a control signal flat, not every such curve was filed as active; inconclusive = small, poorly fitted or top-dose-only effect, or effect the other way, or a change in a side signal; inactive = no such curve, though single readings can be large or run the other way; the % refers to the polarisation
Target sequence (O00255 whole entry, looked up): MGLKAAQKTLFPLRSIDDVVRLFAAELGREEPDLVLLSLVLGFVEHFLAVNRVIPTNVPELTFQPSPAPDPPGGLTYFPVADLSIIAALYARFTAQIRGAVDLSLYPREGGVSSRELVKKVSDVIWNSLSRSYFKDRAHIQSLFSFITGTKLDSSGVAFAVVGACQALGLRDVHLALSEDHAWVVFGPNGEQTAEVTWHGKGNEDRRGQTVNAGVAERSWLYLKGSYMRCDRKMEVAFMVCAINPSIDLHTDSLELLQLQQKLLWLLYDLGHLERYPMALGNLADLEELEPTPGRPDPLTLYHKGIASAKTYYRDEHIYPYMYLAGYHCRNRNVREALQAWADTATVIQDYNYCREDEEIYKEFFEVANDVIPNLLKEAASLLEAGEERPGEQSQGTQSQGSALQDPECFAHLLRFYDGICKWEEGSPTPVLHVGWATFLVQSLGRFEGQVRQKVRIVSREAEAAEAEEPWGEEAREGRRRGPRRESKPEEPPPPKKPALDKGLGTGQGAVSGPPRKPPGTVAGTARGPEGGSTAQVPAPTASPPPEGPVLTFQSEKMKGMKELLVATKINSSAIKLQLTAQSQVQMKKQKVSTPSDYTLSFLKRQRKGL
Menin MLL FP FL: inhibitors of human menin-MLL interaction, wild-type MLL peptide | Fluorescence polarization, fluorescein-MLL peptide displacement from menin | FP activity change, % at 61.4 µM | 290,000 tested, under 10 active; active = well fitted curve in the direction sought with a large enough effect in the polarisation, not every such curve was filed as active; inconclusive = small, poorly fitted or top-dose-only effect, or effect the other way, or a change in a side signal; inactive = no such curve, though single readings can be large or run the other way; the % refers to the polarisation
p53 reactivation: re-activators of mutant p53. H1299 p53-A138V BP100-luciferase reporter, luminescence, 24 h. Potency, µM (titrated, usually from 92.2 µM), usual class: activators. 0.063% of 320,000 active. AID 504706; active = well fitted activation curve with a large enough effect; inconclusive = small, poorly fitted or top-dose-only effect; inactive = no such curve, though single readings can be large or run the other way; also: nearly all actives have a fitted effect of over 45% in size
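p53-null H1299 cells stably carrying temperature-sensitive p53-A138V and a BP100-luciferase reporter were pinned with compounds (4-point, 1:5 series) and held 24 hrs at 37 deg C. Luminescence was read 10 min after detection reagent.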
Hits are given with their value; n = inactive; u = inconclusive; x = not tested or not shown; ! = not active in a repeat; [ ] = dose if it differs, or a comment.

SMILES | ClpP mod | CXXC DNA block | Menin-MLL TR inh | Menin MLL FP FL | p53 reactivation
COCCCn1c(SCc2nc3ccccc3c(=O)[nH]2)nc2ccccc2c1=O | n | n | n | n | n
O=C(Cc1ccc(OCCCc2ccccc2)cc1)NO | n | x | x | x | x
COc1ccccc1/C=C/C(=O)N1CCOCC1 | n | n | n | n | n
Oc1ccccc1/C=N/n1c(COc2ccccc2)n[nH]c1=S | 35.5µM | n | u | n | n
COc1cc(Br)c(CC(=O)NO)cc1OC | n | x | x | x | x
O=C(O)COc1ccc(C(=O)c2cccs2)c(Cl)c1Cl | x | n | n | n | x
Cc1c(CC(=O)O)c(=O)oc2c(C)c3occ(-c4ccccc4)c3cc12 | n | n | n | n | n
O=C(NCc1nnnn1-c1ccc(F)c(F)c1)c1ccc(S(=O)(=O)N2CCOCC2)cc1 | 35µM | x | x | x | n
O=C(Cc1cccc2ccccc12)NO | n | x | x | x | x
CC(C)CO/N=C1/C[C@@H](O)[C@@H](O)[C@@H]2[C@@H]3C(=O)N(Cc4ccccc4)C(=O)[C@H]3CC[C@@H]12 | x | x | n[11.7 µM] | n[11.7 µM] | x
CCc1ccccc1N(CC)C(=O)c1cc2c(s1)-c1ccccc1SC2 | 14µM | x | x | x | x
COc1nc(-c2ccccc2)ccc1-c1noc(-c2cccs2)n1 | 20µM | x | x | x | x
O=C(COc1cccc(Br)c1)N/N=C1\CCSC1 | 22µM | n | n | n | n
FC(F)(F)c1nc2nncn2c2c1CCCCC2 | 32µM | n | n | n | n
COc1ccc(Cl)cc1NC(=O)Cc1ccc(NC(=O)N2CCCCc3ccccc32)cc1 | n | x | x | x | x
C=C(C(C)=O)C(O)c1cccc(OC)c1 (stereo not given) | x | x | n | n | x
CCOC(=O)c1sc(-c2ccc(F)cc2)cc1NC(=O)Nc1ccccc1OC | 17.8µM | n | u | n | n
CCOC(=O)c1sc(-c2ccccc2)cc1NC(=O)Nc1ccccc1 | u | n | u | n | n
O=C(O)CCC(NC(=O)c1cncc(O)c1)C(=O)O (stereo not given) | 25µM | n | n | n | n
CCCc1nnc(NC(=O)CN2CCN(C)CC2)s1 | n | n | n | n | x
COc1ccc(C2=Nc3ccccc3N(C(=O)c3ccc4c(c3)OCO4)C2C(=O)NCc2ccccc2)cc1 (stereo not given) | n | x | x | x | x
CCOc1ccccc1C(=O)NCCN1CCC(n2c(=O)[nH]c3ccccc32)CC1 | 2.8µM | x | x | x | x
CC(C)OCCCNC(=O)Cn1c(-c2cccs2)cc2cc(F)ccc21 | n | x | x | x | x
CCCOc1ccc2oc(=O)c3c(c2c1)CCCN3C(=O)CN1CCc2ccccc2C1 | 17.8µM | n | u | n | n
COc1ccc(-n2ccnc(NCCc3ccc(S(N)(=O)=O)cc3)c2=O)cc1Cl | n | x | x | x | x
SMILES | ClpP mod | CXXC DNA block | Menin-MLL TR inh | Menin MLL FP FL | p53 reactivation
Cc1nn(C)c(C(=O)N/N=C/c2cccc3ccccc23)c1Cl | 14µM | n | n | n | n
CCn1c(C(=O)NCc2ccc(F)cc2)cc2oc3ccccc3c21 | n | x | x | x | x
Cc1cccc(C2N=C(N)Nc3nc4ccccc4n32)c1 (stereo not given) | 25µM! | n | x | n | n
Cc1[nH]nc2c1C(c1ccc(N(C)C)cc1)C1=C(CC(C)(C)CC1=O)N2 (stereo not given) | x | n | n | n | n
O=[N+]([O-])c1cc(-c2nc(-c3ccccc3)no2)ccc1NC1CCCCC1 | n | x | x | x | x
COC(=O)c1c(-c2cccs2)csc1NC(=O)c1cc(OC)cc(OC)c1 | n | x | x | x | x
COc1c(C)cccc1C(=O)Nc1ccc(Cl)c(-c2nc3cc(C)ccc3o2)c1 | 25µM | x | x | x | x
CN(C)c1ccc(NC(=O)c2cn(-c3ccccc3)nc2-c2cccs2)cc1 | n | n | u | n | n
O=C(NNc1ccccc1F)c1sccc1Cl | n | x | x | x | x
O=C(CCCCCn1c(=O)[nH]c2ccccc2c1=O)NCc1cccc(Cl)c1 | n | x | x | x | x
COc1ccc(C(=O)COC(=O)c2ccc(Cl)nc2)cc1OC | 22µM | x | x | x | n
Cc1n[nH]c(=O)c2c(NC(=O)CSc3nnc(-c4ccncc4)n3C)oc(C)c12 | 32µM | n | x | x | n
COc1ccc(C2Nc3ccccc3C(=O)N2Cc2ccco2)cc1COc1ccccc1F (stereo not given) | 14.1µM | n | n | n | n
CCN1CCN(c2cc(C)c3cc(NC(=O)c4ccc(OC)c(OC)c4)ccc3n2)CC1 | n | n | n | n | n
CC(=O)Nc1cc(C(=O)c2ccccc2)ccc1N1CCOCC1 | 35.5µM | n | n | n | n
COc1ccc(CCC(=O)N2c3ccccc3N=C(c3ccc4c(c3)OCO4)C2C(=O)NCc2ccccc2)cc1 (stereo not given) | 32µM | x | x | x | x
CCOc1cc(Cn2c(-c3ccc(O)c(OCC)c3)nc3ccccc32)ccc1O | 10µM | x | x | x | x
Brc1ccc(-c2csc(-c3c[nH]c4ccccc34)n2)cc1 | u | n | u | n | 44.7µM
CC(=O)Oc1ccc(C2OC(=O)c3ccccc3N2C(C)=O)cc1 (stereo not given) | 25µM | n | n | n | n
COc1ccc2nc3oc(C(=O)N4CC(C)CC(C)C4)cc3cc2c1 (stereo not given) | n | n | x | x | n
O=C(NN1C(=O)c2ccc3c4c(ccc(c24)C1=O)CC3)c1ccc(Br)cc1 | 13µM | n | n | n | n
Cc1ccc2oc(-c3ccc(C)c(NC(=O)COc4ccc(Cl)cc4)c3)nc2c1 | n | x | x | x | x
CCCC(=O)Nc1cccc(-c2nc3ccccc3o2)c1 | n | n | n | n | n
CC1CC=CC2C1C(=O)N(Cc1ccccc1)C2c1ccc(F)c(-c2ccc(N(C)C)cc2)c1 (stereo not given) | x | x | n | n | x
C/C(=N\NC(=S)NC1CCCCC1)c1ccc(O)cc1 | x | n | n | n | n
SMILES | ClpP mod | CXXC DNA block | Menin-MLL TR inh | Menin MLL FP FL | p53 reactivation
COc1cccc2c1cc1c(=O)n(CC(=O)O)nc(C)n12 | n | x | x | x | x
CCOC(=O)c1sc(NC(=O)CCCCCN2C(=O)c3cccc4cccc(c34)C2=O)nc1C | n | n | x | n | n
CN(C)CCNC(=O)c1cccc2nc3c(ccc4ccccc43)nc12 | n | x | x | x | x
CC1(C)C(=O)OC(c2c(F)c(F)c(F)c(F)c2F)C2(CCCCC2)C1=O (stereo not given) | 28µM | n | u | n | n
O=C(COC(=O)c1cccs1)Nc1nc(-c2ccccc2)cs1 | 31.6µM | n | n | n | n
Cc1ccc(CN2[C@H](C)[C@H](c3ccccc3)OCCS2(=O)=O)cc1 | n | x | x | x | x
CC(=O)Oc1c(/C=C(\C#N)C(N)=O)[nH]c2ccccc12 | 25µM | n | n | n | n
COc1ccccc1N1CCN(CC(O)COc2ccc3c(C)cc(=O)oc3c2)CC1 (stereo not given) | 15.8µM | n | n | n | n
O=C1CN(CCN2CC(=O)NC(=O)C2)CC(=O)N1 | n | x | x | x | x

Bioassay records as filed in PubChem.
